{"source": "ChEMBL document CHEMBL3988442", "about": "“University of Dundee, Small-Polar-MMV Screening Library” (2021)"}
{"target": "T1, Aspartate--tRNA(Asp/Asn) ligase (Mycobacterium tuberculosis (strain ATCC 25618 / H37Rv)) (UniProt P9WFW3)", "T1 sequence (whole entry)": "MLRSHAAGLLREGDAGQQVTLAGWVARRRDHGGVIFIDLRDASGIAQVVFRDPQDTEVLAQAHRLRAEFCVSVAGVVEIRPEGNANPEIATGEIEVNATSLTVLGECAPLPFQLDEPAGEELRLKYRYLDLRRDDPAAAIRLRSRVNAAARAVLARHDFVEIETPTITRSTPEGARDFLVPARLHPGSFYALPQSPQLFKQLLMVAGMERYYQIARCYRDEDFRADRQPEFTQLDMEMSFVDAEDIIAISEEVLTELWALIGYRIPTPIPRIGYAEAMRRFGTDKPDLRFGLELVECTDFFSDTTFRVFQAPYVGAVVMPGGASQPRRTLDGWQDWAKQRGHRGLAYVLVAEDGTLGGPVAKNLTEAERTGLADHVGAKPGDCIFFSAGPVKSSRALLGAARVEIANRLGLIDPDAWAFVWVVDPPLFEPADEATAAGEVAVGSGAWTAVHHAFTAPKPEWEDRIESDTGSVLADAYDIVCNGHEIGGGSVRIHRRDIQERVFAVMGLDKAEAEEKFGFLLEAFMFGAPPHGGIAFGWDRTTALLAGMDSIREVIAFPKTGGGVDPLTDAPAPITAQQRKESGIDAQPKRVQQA", "experiment": "Assay for Asp RNA synthetase-1 from Mycobacterium tuberculosis", "type": "functional", "set-up": "scale not given: direction of the effect not stated beside the values", "conditions": "30 µM", "units": {"Percent Effect": "%"}}
{"smiles": "Cc1cc(F)ccc1S(=O)(=O)NCc1cccc(C(=O)N2CCCC2)c1", "Percent Effect": -1.3}
{"smiles": "CCn1cc(NC(=O)NCc2ccc3c(c2)OCCO3)cn1", "Percent Effect": 1.48}
{"smiles": "CCOc1ccc(Cl)c(C(=O)N(C)C)n1", "Percent Effect": -0.544}
{"smiles": "Cc1cc2nc(SCC(=O)N3CCCC3)n(C(C)C)c(=O)c2[nH]1", "Percent Effect": 0.509}
{"smiles": "O=C(c1cc(=O)[nH]c(=O)[nH]1)N1CCCCC1c1ccc(F)cc1", "note": "(stereo not given)", "Percent Effect": 0.947}
{"smiles": "CN1CCC(Cc2cc(Nc3ncccn3)ncn2)CC1", "Percent Effect": 7.7}
{"smiles": "CCc1ncc2c(n1)CN(Cc1nnc(C)o1)CC2", "Percent Effect": -4.37}
{"smiles": "O=C(c1cc(Cl)cc(Cl)c1)N1CCN(c2nccs2)CC1", "Percent Effect": -0.345}
{"smiles": "c1ccc(-n2ncc(CNCC3CCCN3c3cccnn3)n2)cc1", "note": "(stereo not given)", "Percent Effect": 4.5}
{"smiles": "Cc1cc(C(=O)N2CCCC(n3ccnc3C)C2)c(C)s1", "note": "(stereo not given)", "Percent Effect": -4.25}
{"smiles": "CC(C)N(C)C(=O)C1=NOC2(CCN(C(=O)c3ccccn3)C2)C1", "note": "(stereo not given)", "Percent Effect": 2.07}
{"smiles": "O=C(Nc1nc2c(s1)CCC2)c1cccnc1N1CCOCC1", "Percent Effect": -4.4}
{"smiles": "Cc1cc(C)cc(OCCC(=O)N2CCOCC2c2ncon2)c1", "note": "(stereo not given)", "Percent Effect": 5.48}
{"smiles": "CCC1=N[C@@]2(CC[C@@H]3CN(S(=O)(=O)CC(C)C)C[C@@H]32)C(=O)N1C", "Percent Effect": 0.189}
{"smiles": "CCc1nccn1C1CCCN(C(=O)c2cnn3ccc(C)nc23)C1", "note": "(stereo not given)", "Percent Effect": 0.632}
{"smiles": "Cn1cc(N2CC3(COCCN(Cc4ccsc4)C3)OCC2=O)cn1", "note": "(stereo not given)", "Percent Effect": 13.7}
{"smiles": "COC(=O)C1CCN(C(=O)CN2CCN(c3cccc(C)c3)CC2)CC1", "Percent Effect": -0.137}
{"smiles": "O=C(CCNc1ncccn1)NCCc1ccn(-c2ccccc2)n1", "Percent Effect": -3.01}
{"smiles": "CC(C)CNC(=O)[C@H]1CCS(=O)(=O)[C@@H]2CN(Cc3cccc(Cl)c3)C[C@H]12", "Percent Effect": -3.06}
{"smiles": "Cc1cnc(CN2CCOC(CNc3cccnn3)C2)cn1", "note": "(stereo not given)", "Percent Effect": -2.97}
{"smiles": "COc1ccc(CN(C)C(=O)CCc2c(C)nc(C)[nH]c2=O)cc1OC", "Percent Effect": -5.24}
{"smiles": "CCN1CC2(CC1=O)CN(C(C)=O)CCN(C(=O)c1ccco1)C2", "note": "(stereo not given)", "Percent Effect": -3.81}
{"smiles": "Cc1ccc(C)c(C(=O)CN2C(=O)c3ccccc3CS2(=O)=O)c1", "Percent Effect": 2.42}
{"smiles": "COc1ccc(C(=O)N(C)Cc2nnc3ccccn23)c(OC)c1", "Percent Effect": 0.49}
{"smiles": "CC(=O)N1CCCCC1c1nc(N)ncc1-c1ccccc1", "note": "(stereo not given)", "Percent Effect": 5.78}
{"smiles": "COc1ccc(C(O)CNC(=O)NCc2csc(C)n2)cc1", "note": "(stereo not given)", "Percent Effect": -1.2}
{"smiles": "CN1CCc2c(C#N)c(NCc3ccco3)n3cnnc3c2C1", "Percent Effect": 6.08}
{"smiles": "O=C(NCC(=O)N1CCc2ccccc2C1)c1ccoc1", "Percent Effect": 1.62}
{"smiles": "COCCOc1ccccc1C(=O)N1CCCCC1c1nccs1", "note": "(stereo not given)", "Percent Effect": 4.67}
{"smiles": "O=C(c1ccc[nH]1)N1CCC2(CC1)C(=O)Nc1ccccc12", "Percent Effect": -1.68}
{"smiles": "CCOc1ncccc1C(=O)N(C)Cc1ncc(C)c(OC)c1C", "Percent Effect": -0.375}
{"smiles": "Cc1cc(C2CCCN(C(=O)c3c(C)noc3C)C2)n[nH]1", "note": "(stereo not given)", "Percent Effect": -1.62}
{"smiles": "CC(C)(C)C(=O)NCCC(=O)NS(=O)(=O)c1ccc2c(c1)OCCO2", "Percent Effect": -10.1}
{"smiles": "Cn1c(Cn2cccn2)nnc1C1CCCN(c2ccncc2)C1", "note": "(stereo not given)", "Percent Effect": 1.37}
{"smiles": "Fc1ccc(CN2CCCC(c3nnc(-c4cnccn4)o3)C2)cc1F", "note": "(stereo not given)", "Percent Effect": 2.55}
{"smiles": "O[C@H]1[C@H](n2cc(-c3ccccc3)nn2)c2ccccc2C12CCNCC2", "Percent Effect": 6.77}
{"smiles": "Cc1cc(C)n(CC2CCCN2C(=O)c2cccc3[nH]ncc23)n1", "note": "(stereo not given)", "Percent Effect": -2.45}
{"smiles": "O=C(c1ccccn1)N1CCCC(c2nccn2CC2CCC2)C1", "note": "(stereo not given)", "Percent Effect": 4.83}
{"smiles": "COc1ccccc1CNC(=O)N1CCCC(NS(C)(=O)=O)C1", "note": "(stereo not given)", "Percent Effect": 1.76}
{"smiles": "Cc1ccc(NC(=O)C2CSCN2C(=O)c2cc[nH]n2)c(C)c1", "note": "(stereo not given)", "Percent Effect": -3.15}
{"target": "Shiga toxin 2 (Escherichia coli O157:H7) (UniProt P09385+P09386)", "experiment": "E. coli 0.157:H7 Shiga Toxin SOP - stx2 screening assay", "type": "functional", "set-up": "scale not given: direction of the effect not stated beside the values", "conditions": "30 µM", "units": {"Percent Effect": "%"}}
{"smiles": "Cc1cc(F)ccc1S(=O)(=O)NCc1cccc(C(=O)N2CCCC2)c1", "Percent Effect": 30.6}
{"smiles": "CCn1cc(NC(=O)NCc2ccc3c(c2)OCCO3)cn1", "Percent Effect": -43.3}
{"smiles": "CCOc1ccc(Cl)c(C(=O)N(C)C)n1", "Percent Effect": -62.5}
{"smiles": "Cc1cc2nc(SCC(=O)N3CCCC3)n(C(C)C)c(=O)c2[nH]1", "Percent Effect": -18}
{"smiles": "O=C(c1cc(=O)[nH]c(=O)[nH]1)N1CCCCC1c1ccc(F)cc1", "note": "(stereo not given)", "Percent Effect": -12.6}
{"smiles": "CN1CCC(Cc2cc(Nc3ncccn3)ncn2)CC1", "Percent Effect": 7.59}
{"smiles": "CCc1ncc2c(n1)CN(Cc1nnc(C)o1)CC2", "Percent Effect": -16.2}
{"smiles": "O=C(c1cc(Cl)cc(Cl)c1)N1CCN(c2nccs2)CC1", "Percent Effect": -14.9}
{"smiles": "c1ccc(-n2ncc(CNCC3CCCN3c3cccnn3)n2)cc1", "note": "(stereo not given)", "Percent Effect": 8.59}
{"smiles": "Cc1cc(C(=O)N2CCCC(n3ccnc3C)C2)c(C)s1", "note": "(stereo not given)", "Percent Effect": -6.7}
{"smiles": "CC(C)N(C)C(=O)C1=NOC2(CCN(C(=O)c3ccccn3)C2)C1", "note": "(stereo not given)", "Percent Effect": 3}
{"smiles": "O=C(Nc1nc2c(s1)CCC2)c1cccnc1N1CCOCC1", "Percent Effect": -10.3}
{"smiles": "Cc1cc(C)cc(OCCC(=O)N2CCOCC2c2ncon2)c1", "note": "(stereo not given)", "Percent Effect": 33.2}
{"smiles": "CCC1=N[C@@]2(CC[C@@H]3CN(S(=O)(=O)CC(C)C)C[C@@H]32)C(=O)N1C", "Percent Effect": -1.16}
{"smiles": "CCc1nccn1C1CCCN(C(=O)c2cnn3ccc(C)nc23)C1", "note": "(stereo not given)", "Percent Effect": 11.2}
{"smiles": "Cn1cc(N2CC3(COCCN(Cc4ccsc4)C3)OCC2=O)cn1", "note": "(stereo not given)", "Percent Effect": -3.88}
{"smiles": "COC(=O)C1CCN(C(=O)CN2CCN(c3cccc(C)c3)CC2)CC1", "Percent Effect": -48.5}
{"smiles": "O=C(CCNc1ncccn1)NCCc1ccn(-c2ccccc2)n1", "Percent Effect": -46.2}
{"smiles": "CC(C)CNC(=O)[C@H]1CCS(=O)(=O)[C@@H]2CN(Cc3cccc(Cl)c3)C[C@H]12", "Percent Effect": -29.7}
{"smiles": "Cc1cnc(CN2CCOC(CNc3cccnn3)C2)cn1", "note": "(stereo not given)", "Percent Effect": 6.13}
{"smiles": "COc1ccc(CN(C)C(=O)CCc2c(C)nc(C)[nH]c2=O)cc1OC", "Percent Effect": -6.32}
{"smiles": "CCN1CC2(CC1=O)CN(C(C)=O)CCN(C(=O)c1ccco1)C2", "note": "(stereo not given)", "Percent Effect": -35.2}
{"smiles": "Cc1ccc(C)c(C(=O)CN2C(=O)c3ccccc3CS2(=O)=O)c1", "Percent Effect": -18.8}
{"smiles": "COc1ccc(C(=O)N(C)Cc2nnc3ccccn23)c(OC)c1", "Percent Effect": 24.6}
{"smiles": "CC(=O)N1CCCCC1c1nc(N)ncc1-c1ccccc1", "note": "(stereo not given)", "Percent Effect": 4.38}
{"smiles": "COc1ccc(C(O)CNC(=O)NCc2csc(C)n2)cc1", "note": "(stereo not given)", "Percent Effect": -23.7}
{"smiles": "CN1CCc2c(C#N)c(NCc3ccco3)n3cnnc3c2C1", "Percent Effect": -1.51}
{"smiles": "O=C(NCC(=O)N1CCc2ccccc2C1)c1ccoc1", "Percent Effect": -10.2}
{"smiles": "COCCOc1ccccc1C(=O)N1CCCCC1c1nccs1", "note": "(stereo not given)", "Percent Effect": -6.36}
{"smiles": "O=C(c1ccc[nH]1)N1CCC2(CC1)C(=O)Nc1ccccc12", "Percent Effect": 16.7}
{"smiles": "CCOc1ncccc1C(=O)N(C)Cc1ncc(C)c(OC)c1C", "Percent Effect": 19.7}
{"smiles": "Cc1cc(C2CCCN(C(=O)c3c(C)noc3C)C2)n[nH]1", "note": "(stereo not given)", "Percent Effect": 8.79}
{"smiles": "CC(C)(C)C(=O)NCCC(=O)NS(=O)(=O)c1ccc2c(c1)OCCO2", "Percent Effect": 0.645}
{"smiles": "Cn1c(Cn2cccn2)nnc1C1CCCN(c2ccncc2)C1", "note": "(stereo not given)", "Percent Effect": -3.13}
{"smiles": "Fc1ccc(CN2CCCC(c3nnc(-c4cnccn4)o3)C2)cc1F", "note": "(stereo not given)", "Percent Effect": -5.16}
{"smiles": "O[C@H]1[C@H](n2cc(-c3ccccc3)nn2)c2ccccc2C12CCNCC2", "Percent Effect": -10.9}
{"smiles": "Cc1cc(C)n(CC2CCCN2C(=O)c2cccc3[nH]ncc23)n1", "note": "(stereo not given)", "Percent Effect": -17.6}
{"smiles": "O=C(c1ccccn1)N1CCCC(c2nccn2CC2CCC2)C1", "note": "(stereo not given)", "Percent Effect": -29.9}
{"smiles": "COc1ccccc1CNC(=O)N1CCCC(NS(C)(=O)=O)C1", "note": "(stereo not given)", "Percent Effect": 23.8}
{"smiles": "Cc1ccc(NC(=O)C2CSCN2C(=O)c2cc[nH]n2)c(C)c1", "note": "(stereo not given)", "Percent Effect": 12}
